In PubChem BioAssay (NCI):
Compounds without any hit were thinned out: in the full panel of roughly 79,000, 15% have a hit. A number with no mark means an inactive call. Active and inactive are the calls of the source. Rule as the data show it: active = growth inhibition above about 70%; inactive = the rest.

assay: NCI Yeast Anticancer Drug Screen. Data for the rad14 strain (AID 159);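 also: 0% = growth of vehicle-treated control cultures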; conditions: S. cerevisiae rad14 strain growth inhibition; at 3.7 µM; stronger effect = higher value
In short: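 Screen for anticancer potential: a yeast strain altered in DNA damage repair is grown with compound, and reduced growth is quantified against vehicle controls.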

Compound	growth inhibition
CC(CN(C)C)C(=O)/C=C/c1ccc(Cl)c(Cl)c1 (configuration not stated)	9%
CCCCCCNCCCNc1c2cc(OC)ccc2nc2cccc([N+](=O)[O-])c12	55%
NC(=S)N1N=C2c3ccccc3CC[C@H]2[C@@H]1c1ccc(Cl)cc1	-20%
C/C(=N/NC(=S)Nc1ccccc1C)c1ccccn1	-11%
O=C1/C(=C/c2ccc(Cl)c(Cl)c2)CNC/C1=C\c1ccc(Cl)c(Cl)c1	8%
CC(C)OP(=O)(OC(C)C)C(=NCCO)NNc1ccc([N+](=O)[O-])cc1	3%
N#CCC(=O)N/N=C(\c1ccccc1)C(c1ccccc1)C1(O)C(=O)Nc2c(Cl)ccc(Cl)c21 (configuration not stated)	7%
CC(C)(CN1CCCCC1)C(=O)CC(SCCS(=O)(=O)O)c1ccccc1 (configuration not stated)	9%
COC1=CCC23C(=O)C=CC(=O)C2(C1)C(=O)c1ccccc1C3=O (configuration not stated)	2%
CCCCN(CCCC)c1ccc(N=Nc2ccc(S(=O)(=O)O)cc2)cc1	8%
c1ccc2nc3c(nc2c1)sc1ccccc13	21%
O=C1c2ccccc2-c2ccc(N=Cc3ccccc3)cc21	2%
CNC(=S)N/N=C(/C)CCC/C(C)=N/NC(=S)NC	44%
Nc1ccc(/C=C/c2ccc3cccnc3c2)cc1	4%
COc1ccc2c3c1OC(C)C31CC(=O)CCC1CC2 (configuration not stated)	1%
CCOC(=O)Nc1ccc(C)c(NC(=O)OCC)c1	7%
CCN(CC)CCNc1ccc2nc(C)n3c4ccc(OC)cc4c(=O)c1c23	24%
C[N+](C)([O-])CCCNc1c2ccccc2nc2cccc([N+](=O)[O-])c12	90% (active)

Compound	growth inhibition
O=C(c1cc(=O)c2ccc(O)cc2o1)c1ccc(Cl)cc1Cl	4%
CCCNC(=O)OCc1c(COC(=O)NCCC)c(-c2ccc(Cl)c(Cl)c2)n2c1CCC2	-3%
O=C(Cc1ccccc1)NN1C(=O)C(Cl)C1c1cc(Br)cc(Br)c1O (configuration not stated)	-3%
CCOC(=O)C(Cc1c2ccccc2cc2ccccc12)(NC(C)=O)C(=O)OCC	-5%
O=[N+]([O-])/C=C/c1cc2ccc3ccccc3c2[nH]1	27%
Fc1ccc(Nc2ccc3ccccc3c2)cc1	2%
O=S1(=O)CCC2=CC(C(F)(F)F)=CC(C(F)(F)F)=CN21	38%
O=C(Cc1ccccc1)NNc1nc(NNC(=O)c2ccncc2)nc(Nc2ccc([N+](=O)[O-])cc2)n1	2%
CCCCS/C(=C(/C#N)C(N)=O)c1cc2c([nH]1)CCCC2	-9%
O=C(O)c1ccccc1C(=O)OC1CCc2ccccc2C1 (configuration not stated)	-7%
CCOC(=O)/C(=C\c1cccc(C)c1)C(C)=O	-7%
NC(=S)N/N=C1\c2ccccc2CCC1CCC1(O)CCc2ccccc2C1=O (configuration not stated)	7%
Cc1cccc2c(Cl)c3cccc(C)c3nc12	11%
CC(C)OC(=O)NNc1c(Cl)cc(Cl)cc1Cl	-2%
Nc1ccc2c(c1)C(=O)c1c(F)cccc1-2	7%
N#CSCC1COc2ccccc2O1 (configuration not stated)	-12%
Cc1ccc(S(=O)(=O)NC(=O)C2C(=O)CC3(CCCCC3)CC2=O)cc1	-44%
CC1=NN(C(=O)c2ccccc2O)C(=O)/C1=C/c1ccco1	15%

same assay, conditions: S. cerevisiae rad14 strain growth inhibition; at 11.0 µM; stronger effect = higher value

Compound	growth inhibition
CC(CN(C)C)C(=O)/C=C/c1ccc(Cl)c(Cl)c1 (configuration not stated)	22%
CCCCCCNCCCNc1c2cc(OC)ccc2nc2cccc([N+](=O)[O-])c12	96% (active)
NC(=S)N1N=C2c3ccccc3CC[C@H]2[C@@H]1c1ccc(Cl)cc1	-10%
C/C(=N/NC(=S)Nc1ccccc1C)c1ccccn1	-11%
O=C1/C(=C/c2ccc(Cl)c(Cl)c2)CNC/C1=C\c1ccc(Cl)c(Cl)c1	20%
CC(C)OP(=O)(OC(C)C)C(=NCCO)NNc1ccc([N+](=O)[O-])cc1	4%
N#CCC(=O)N/N=C(\c1ccccc1)C(c1ccccc1)C1(O)C(=O)Nc2c(Cl)ccc(Cl)c21 (configuration not stated)	10%
CC(C)(CN1CCCCC1)C(=O)CC(SCCS(=O)(=O)O)c1ccccc1 (configuration not stated)	17%
COC1=CCC23C(=O)C=CC(=O)C2(C1)C(=O)c1ccccc1C3=O (configuration not stated)	1%
CCCCN(CCCC)c1ccc(N=Nc2ccc(S(=O)(=O)O)cc2)cc1	38%
c1ccc2nc3c(nc2c1)sc1ccccc13	35%
O=C1c2ccccc2-c2ccc(N=Cc3ccccc3)cc21	3%
CNC(=S)N/N=C(/C)CCC/C(C)=N/NC(=S)NC	61%
Nc1ccc(/C=C/c2ccc3cccnc3c2)cc1	5%
COc1ccc2c3c1OC(C)C31CC(=O)CCC1CC2 (configuration not stated)	2%
CCOC(=O)Nc1ccc(C)c(NC(=O)OCC)c1	10%
CCN(CC)CCNc1ccc2nc(C)n3c4ccc(OC)cc4c(=O)c1c23	27%
C[N+](C)([O-])CCCNc1c2ccccc2nc2cccc([N+](=O)[O-])c12	94% (active)

Compound	growth inhibition
O=C(c1cc(=O)c2ccc(O)cc2o1)c1ccc(Cl)cc1Cl	19%
CCCNC(=O)OCc1c(COC(=O)NCCC)c(-c2ccc(Cl)c(Cl)c2)n2c1CCC2	0%
O=C(Cc1ccccc1)NN1C(=O)C(Cl)C1c1cc(Br)cc(Br)c1O (configuration not stated)	85% (active)
CCOC(=O)C(Cc1c2ccccc2cc2ccccc12)(NC(C)=O)C(=O)OCC	-3%
O=[N+]([O-])/C=C/c1cc2ccc3ccccc3c2[nH]1	62%
Fc1ccc(Nc2ccc3ccccc3c2)cc1	2%
O=S1(=O)CCC2=CC(C(F)(F)F)=CC(C(F)(F)F)=CN21	67%
O=C(Cc1ccccc1)NNc1nc(NNC(=O)c2ccncc2)nc(Nc2ccc([N+](=O)[O-])cc2)n1	12%
CCCCS/C(=C(/C#N)C(N)=O)c1cc2c([nH]1)CCCC2	-13%
O=C(O)c1ccccc1C(=O)OC1CCc2ccccc2C1 (configuration not stated)	-7%
CCOC(=O)/C(=C\c1cccc(C)c1)C(C)=O	38%
NC(=S)N/N=C1\c2ccccc2CCC1CCC1(O)CCc2ccccc2C1=O (configuration not stated)	47%
Cc1cccc2c(Cl)c3cccc(C)c3nc12	4%
CC(C)OC(=O)NNc1c(Cl)cc(Cl)cc1Cl	2%
Nc1ccc2c(c1)C(=O)c1c(F)cccc1-2	16%
N#CSCC1COc2ccccc2O1 (configuration not stated)	-16%
Cc1ccc(S(=O)(=O)NC(=O)C2C(=O)CC3(CCCCC3)CC2=O)cc1	3%
CC1=NN(C(=O)c2ccccc2O)C(=O)/C1=C/c1ccco1	69%
